# Activity calls are given as the source filed them.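 Rule for the calls, unless noted: active = compounds that lower survival of HCT116 colon cancer cells in the luminescence readout, no numeric limit stated; inactive = the rest.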
# Assay: GLP1 release stimulators, primary, NCI-H716, NPC library (AID 1117341;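 active = compound raises GLP1 secretion from the human gut endocrine cells, with no numeric limit stated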; note: reference of the scale not given here)
# Conditions: NCI-H716 cells, at 10 µM, active compounds read high
row,SMILES,GLP1 secretion stimulation
1,CC(=O)Nc1ccccc1,2.1% (inactive)
2,O=C(CCCCC(=O)Nc1c(I)cc(I)c(C(=O)O)c1I)Nc1c(I)cc(I)c(C(=O)O)c1I,-3.5% (inactive)
3,O=C(O)c1ccccc1C(=O)Nc1ccc(S(=O)(=O)Nc2nccs2)cc1,1.4% (inactive)
4,Cc1c(NC(C)C)c(=O)n(-c2ccccc2)n1C,-0.1% (active)
5,CC[C@]12CCCN3CCc4c(n(c5ccccc45)[C@@](O)(C(=O)OC)C1)[C@@H]32,-2.6% (inactive)
6,Cc1cc(C)cc(OCC2CNC(=O)O2)c1 (stereo not drawn),-1.5% (inactive)

# Assay: HCT116 colon cancer cell growth inhibition, primary screen, CellTiter-Glo luminescence, NPC library (AID 1117342)
# Conditions: at 20 µM (top of the series)
row,SMILES,inhibition of viability
1,O=C(O)c1cc(O)c(O)c(O)c1,1.3% (inactive)
2,Cc1c(C(N)=O)cc([N+](=O)[O-])cc1[N+](=O)[O-],-20% (inactive)
3,Nc1ccc(S(=O)(=O)Nc2ccc(Cl)nn2)cc1,-6.17% (inactive)
4,CCCc1cc(C(N)=S)ccn1,6.7% (inactive)
5,CCCCC(CC)CN1CN(CC(CC)CCCC)CC(C)(N)C1 (stereo not drawn),102% (active)
6,C[N+]12CCC(CC1)C(OC(=O)C(O)(c1ccccc1)c1ccccc1)C2 (stereo not drawn),10.6% (inactive)
7,C=CCSCC1Nc2cc(Cl)c(S(N)(=O)=O)cc2S(=O)(=O)N1 (stereo not drawn),3.27% (inactive)
8,Oc1c(Cl)cc(Cl)cc1Sc1cc(Cl)cc(Cl)c1O,103% (active)
9,CCOc1ccc(Cc2nccc3cc(OCC)c(OCC)cc23)cc1OCC,69.1% (active)
10,O=C1C(O)=C(O)C(=O)C(O)=C1O,-0.4% (inactive)
11,Oc1ccc(Cl)c2cccnc12,32.7% (inactive)
12,COc1ccc(C2C(=O)c3ccccc3C2=O)cc1,35.2% (inactive)

# Source: PubChem BioAssay
